High-throughput results (PubChem)
PLK1 PBD inh – qHTS for Inhibitors of PLK1-PDB (polo-like kinase 1 - polo-box domain): Primary Screen; Serine/threonine-protein kinase PLK1 (Homo sapiens), P53350; Plk1 PBD binding of FITC phosphopeptide, fluorescence polarization; Potency, µM, most hits filed as inhibitors; hit rate 2.8% among 360,000; further: series mostly up to about 57 µM; nearly all actives have a fitted effect of over 65% in size
Tb PFK block – qHTS Assay to Find Inhibitors of T. brucei phosphofructokinase; ATP-dependent 6-phosphofructokinase (Trypanosoma brucei brucei), O15648; T. brucei PFK, ADP-Glo luminescence; Potency, µM (titrated, usually from 57.5 µM), usual class: inhibitors; hit rate 0.17% among 330,000; AID 485367, 2010; further: nearly all actives have a fitted effect of over 60% in size
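PFK 1.25 nM, F6P 0.5 mM, ATP 0.1 mM, 0.1 M TEA pH 8.0, 5 mM MgCl2, 0.01% Tween20, 0.1% BSA; 45 min RT. ADP-Glo readout. qHTS titration up to 57 uM; curves fitted, compounds curve-classed.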
VDR inh – Inhibitors of the vitamin D receptor (VDR): qHTS; VDR-SRC2-3 peptide fluorescence polarization, 2 h; Vitamin D3 receptor (Homo sapiens), P11473; Potency, µM, most hits filed as inhibitors; hit rate 0.93% among 400,000; AID 504847, 2011
Target sequence (P11473 whole entry, looked up): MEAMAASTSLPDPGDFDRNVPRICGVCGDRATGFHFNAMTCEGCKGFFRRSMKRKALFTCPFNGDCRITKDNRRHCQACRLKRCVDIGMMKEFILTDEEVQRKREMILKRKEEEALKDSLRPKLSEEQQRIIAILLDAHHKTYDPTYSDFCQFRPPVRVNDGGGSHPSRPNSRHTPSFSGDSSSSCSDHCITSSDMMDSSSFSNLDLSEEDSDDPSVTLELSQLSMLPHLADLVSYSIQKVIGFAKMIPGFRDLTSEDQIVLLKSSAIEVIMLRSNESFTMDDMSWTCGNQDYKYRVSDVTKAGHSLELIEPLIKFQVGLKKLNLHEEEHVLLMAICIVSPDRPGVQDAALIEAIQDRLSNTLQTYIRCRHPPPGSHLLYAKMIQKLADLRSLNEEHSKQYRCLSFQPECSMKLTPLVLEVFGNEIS
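The screen uses fluorescence polarization to detect compounds that interfere with recruitment of the SRC2-3 coactivator peptide to VDR; plates are read after 2 h at room temperature.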
BRCA1 expr act – qHTS Assay to Identify Small Molecule Activators of BRCA1 Expression. AID 624202, 2012. Potency, µM (top dose mostly 46.1 µM), most hits filed as activators. hit rate 1.1% among 380,000. MCF7-BRCA1-FFLuc reporter, luminescence, 48 h; response scale: scaled: vehicle 0%, 10 µM genistein 100%; further: nearly all actives have a fitted effect of over 80% in size
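Luminescence from a BRCA1-driven firefly luciferase in MCF7 cells was the read-out, taken 15 min after substrate addition following 48 h compound exposure at 37 °C. Data were normalized to a 10 microM genistein control and DMSO vehicle.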
Of the large screens only hits and unclear results are named; the others gave an inactive call. Rows were chosen to be rich in hits. Some 3.9% of all compounds tested hit in one or more screens of this group. The call rests on the fitted dose curve; in most records, active means well fitted curve in the direction sought with a large enough effect; inconclusive means small, poorly fitted or top-dose-only effect, or another doubt; inactive means no such curve, though single readings can be large; an effect the other way counts as inactive or inconclusive.

NNC(=O)c1nn(-c2ccc(Cl)cc2)cc1O	PLK1 PBD inh 16.8µM, VDR inh inconclusive
CC1CCC(NC(=O)c2ccc(CS(=O)(=O)c3c(Cl)cccc3Cl)o2)CC1 (centres undefined)	none (no result: PLK1 PBD inh, Tb PFK block, BRCA1 expr act)
Cc1nn(C)c(NC(=O)c2ccc(Cl)cc2)c1Cl	none
Cc1ccc(S(=O)(=O)N(CC(=O)Nc2cccnc2)c2ccccc2C)cc1	none
CC(=O)N1c2c(cc(Br)cc2S(=O)(=O)N2CCN(c3ccccc3)CC2)CC1C (centres undefined)	none (no result: PLK1 PBD inh, Tb PFK block)
C=CS(=O)(=O)c1ccc(Oc2ccc(S(=O)(=O)C=C)cc2)cc1	PLK1 PBD inh 23.8µM, VDR inh 44.7µM
Cc1ccsc1C(=O)OCc1cc(=O)n2ccsc2n1	BRCA1 expr act inconclusive
CC1(C)Cc2c(cnn2-c2ccc(F)cc2)C(NC(=O)C2=NNC(=O)CC2)C1 (centres undefined)	PLK1 PBD inh 2.99µM, VDR inh inconclusive
CC(C)(C)C(=O)NCCn1ccc2ccccc21	none
N#C/C(=C\c1ccc(OCc2ccccc2)cc1)C(N)=O	PLK1 PBD inh 9.5µM, VDR inh inconclusive, BRCA1 expr act inconclusive
Cc1ccc(N2CC(c3nnc(Cc4ccc(Cl)cc4)o3)CC2=O)cc1 (centres undefined)	none (no result: PLK1 PBD inh, Tb PFK block, BRCA1 expr act)
Cc1ccc(S(=O)(=O)N2[C@@H](c3ccc(Cl)cc3)C(C(=O)O)=CC[C@H]2c2cccc(Cl)c2)cc1	PLK1 PBD inh 23.8µM
COc1ccc(-c2cc(C(F)(F)F)n3nc(C(=O)Nc4cccc(Cl)c4Cl)cc3n2)cc1OC	none (no result: PLK1 PBD inh, Tb PFK block, BRCA1 expr act)
CC1(C)Cc2c(sc(NC(=O)C(=O)N3CCCC3)c2C(N)=O)CO1	PLK1 PBD inh 24µM
FC(F)(F)c1ccccc1/C=N/n1c(C2CCCCC2)n[nH]c1=S	PLK1 PBD inh 26.7µM
Cc1ccc(Cn2ccnc2SCC(=O)Nc2nnc(C)s2)cc1	none (no result: PLK1 PBD inh, Tb PFK block, BRCA1 expr act)
CCOC(=O)c1c(NC(=O)CCC(=O)O)sc2c1CCCCC2	PLK1 PBD inh 6.7µM, Tb PFK block inconclusive, VDR inh inconclusive
CCOc1ccc(NC(=O)CCNS(=O)(=O)c2ccc3c(c2)CC(C)N3C(C)=O)cc1 (centres undefined)	PLK1 PBD inh 3µM, VDR inh inconclusive
c1csc(-c2nc3ccccc3s2)c1	PLK1 PBD inh inconclusive, BRCA1 expr act 7.94µM
Cc1cccc(OCCNc2ccc(C(F)(F)F)cc2[N+](=O)[O-])c1	BRCA1 expr act 3.16µM
CC1(c2nc3ccccc3[nH]2)c2ccccc2C(=O)N1C1CC1 (centres undefined)	none (no result: Tb PFK block, VDR inh)
Cc1[nH]n(C(N)=S)c(=O)c1N=Nc1ccccc1C(F)(F)F	PLK1 PBD inh 24µM
Nc1nc(=S)ss1	PLK1 PBD inh 24µM, VDR inh inconclusive (no result: Tb PFK block)
O=[N+]([O-])c1ccc(N=NNc2ccccc2)cc1	PLK1 PBD inh 29.9µM
Cc1ccc(NC(=O)CCc2nc(-c3ccccc3F)no2)c(C)c1	none (no result: PLK1 PBD inh, Tb PFK block)
CC1=Nn2c(nc3sc4c(c3c2=O)CCCC4)SC1	BRCA1 expr act 7.08µM
CCOc1cc(N2C(=O)CC3CS(=O)(=O)CC32)c(OCC)cc1NC(=O)c1ccccc1 (centres undefined)	PLK1 PBD inh 3µM, VDR inh inconclusive
O=C(CSc1nnc(-c2cccs2)o1)Oc1ccccc1Cl	none (no result: PLK1 PBD inh, Tb PFK block, BRCA1 expr act)
COc1ccc(CC(=O)NO)cc1	none (no result: PLK1 PBD inh, Tb PFK block, VDR inh)
Cn1c(/N=C/c2c(O)ccc3ccccc23)nc2ccccc21	PLK1 PBD inh 1.3µM, VDR inh 35µM
COc1ccc(CNCCS(=O)(=O)NN2CCOCC2)cc1	PLK1 PBD inh 9.5µM, VDR inh inconclusive
CCCn1c(NC(=O)c2ccc(C)cc2)nc2ccccc21	PLK1 PBD inh 27µM
O=S1(=O)c2ccccc2N(Cc2cccc(C(F)(F)F)c2)c2ccccc21	none (no result: PLK1 PBD inh, Tb PFK block, BRCA1 expr act)
CCc1cccc(NC(=O)CCc2c(C)nc3c(-c4ccccc4)c(C)nn3c2C)c1	none (no result: PLK1 PBD inh, Tb PFK block)
COc1ccccc1C(=O)NCCC(=O)Nc1nc2ccccc2[nH]1	none
CO[C@H]1C[C@@H]2CC[C@@H](C)[C@@](O)(O2)C(=O)C(=O)N2CCCC[C@H]2C(=O)O[C@H](C(C)C[C@H]2CC[C@@H](O)[C@H](OC)C2)CC(=O)[C@H](C)/C=C(\C)[C@@H](O)[C@@H](OC)C(=O)[C@H](C)C[C@H](C)/C=C/C=C/C=C/1C (some centres undefined)	none (no result: PLK1 PBD inh, Tb PFK block, BRCA1 expr act)
O=C(Nc1cccc(S(=O)(=O)N2CCCCC2)c1)C1CCCN1S(=O)(=O)c1ccccc1F (centres undefined)	none
CCc1ccc([C@H]2C(C(=O)O)=C[C@@H](CC3CCCC3)N2S(=O)(=O)c2ccc(C)cc2)cc1	PLK1 PBD inh 21.2µM
COC(=O)CC1C(C)(C)C2(O)OC34CC2C(=O)[C@@]1(C)C3CC[C@]1(C)C4=CC(=O)OC1c1ccoc1 (some centres undefined)	none (no result: PLK1 PBD inh, Tb PFK block, BRCA1 expr act)
COc1ccc2nc(C(c3ccc(C)cc3)n3c(-c4ccccc4Br)nc4ccccc43)[nH]c2c1 (centres undefined)	none (no result: Tb PFK block, VDR inh)
COc1ccc(CNC(=O)c2sc(=S)n(-c3ccccc3)c2N)cc1	PLK1 PBD inh 13.4µM
CCc1nc(SCC(=O)c2cccc([N+](=O)[O-])c2)n[nH]1	VDR inh 50.1µM
CN(c1ccc(C(=O)Nc2ccc3c(c2)OCO3)cc1)S(C)(=O)=O	BRCA1 expr act 6.3µM
Cc1ccccc1COc1ccc(/C=C(\C#N)C(N)=O)cc1	none
COc1ccc(/C=C2\C(=O)ON=C2c2cccc([N+](=O)[O-])c2)cc1	none (no result: PLK1 PBD inh, VDR inh, BRCA1 expr act)
O=C(Nc1nc2c(F)c(F)c(F)cc2s1)c1ccco1	BRCA1 expr act inconclusive
Cc1ccc(SCC(=O)Nc2cccc(S(=O)(=O)N3CCOCC3)c2)cc1C	none
CC1=C(c2ccc(C(C)C)cc2)S(=O)(=O)N=C1N1CCC(C(=O)NCc2ccco2)CC1	none (no result: PLK1 PBD inh, Tb PFK block, BRCA1 expr act)
COc1ccc(/C=N/Nc2ccc([N+](=O)[O-])cc2)cc1O	BRCA1 expr act 8.91µM
COc1ccc(NC(=O)Nc2cccc3c2O[C@H](CN(C)S(=O)(=O)c2c(C)noc2C)[C@@H](C)CN([C@H](C)CO)C3=O)cc1	none
CC(C)c1ccc(NC2CCCN(C(=O)c3cc(C(C)C)nc(N)n3)C2)cc1 (centres undefined)	PLK1 PBD inh 26.7µM
CCN(CC)CCCNC(=O)c1nn(-c2ccc(OC)c(Cl)c2)c(=O)c2c1c1ccccc1n2C	none (no result: PLK1 PBD inh, Tb PFK block, BRCA1 expr act)
O=C(/C=C/c1cccs1)Nc1cccnc1	BRCA1 expr act 11µM
CCOC(=O)Cc1csc(NS(=O)(=O)c2ccc(F)cc2)n1	PLK1 PBD inh 21.2µM
CC1(C)CC(=O)c2cc(NC(=O)c3ccccc3)c(=O)oc2C1	PLK1 PBD inh 27µM
Cc1cc(OCC(=O)Nc2cccc(-c3nc4ccccc4o3)c2C)cc(C)c1Cl	none (no result: PLK1 PBD inh, Tb PFK block, VDR inh)
CCc1cccc(OCCCCNCCO)c1	PLK1 PBD inh 27µM
